# Screening results deposited in PubChem BioAssay by Sanford-Burnham Center for Chemical Genomics.
# This is a sample that favours compounds with a hit; in the whole collection about 2.5% have one here.
# CRFR2-BP antag: blocks CRF-induced signaling of the CRF-BP/CRF-R2 complex. HEK293 CRF-R2/CRF-BP, CRF-induced calcium fluorescence. inhibition, % at 11.8 µM. 0.59% of 350,000 active. AID 588475;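 active means inhibition of the ligand-induced calcium signal above about 50% at the single tested concentration, limit read from the data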
# SKN-1 block: inhibitors of C. elegans SKN-1. 0.49% of 360,000 active. inhibition, % at 21.8 µM. C. elegans VP596 Pgst-4::GFP/RFP ratio, acrylamide-induced, 24 h;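 active means interference check ratio from 0.5 to 1.5 plus GFP to RFP signal ratio inhibition reaching or exceeding a fixed threshold, cut at about 30% in these data, passing the limit was not always enough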
# CRFR2-BP ag: agonists of human CRF-binding protein/CRF-R2 receptor complex | HEK293 CRF-R2/CRF-BP, calcium dye fluorescence (FLIPR); percent of saturating CRF peptide response | activation, % at 13.2 µM | 0.46% of 350,000 active | AID 588473;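 active means activation of at least 50%, plus an integration ratio under a set limit after plate pattern correction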
# TAG inh: reduces triacylglycerol accumulation in H9c2 cells; 0.66% of 230,000 active; inhibition, % at 12.5 µM; Nile Red lipid (TAG) fluorescence; cells loaded with 200 µM oleic acid;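 active means pattern-corrected inhibition of lipid staining of at least 50% with the nuclear-stain viability signal not falling by more than 50%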
# iPSC survival up: hiPSC single-cell survival enhancement; ATPlite luminescence; 100% = ROCK inhibitor wells, 0% = DMSO; survival enhancement, % at 20 µM; 0.044% of 360,000 active; AID 602274; in the data active means survival enhancement above about 18%;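 further: cells exposed to compounds for 16 hours before the ATP read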
# Cardio protect: protects H9c2 cardiomyocytes from peroxide injury; H2O2 injury protection, ATPLite, 2 h; protection from H2O2 cell death, % at 20 µM; 0.63% of 360,000 active; AID 588492;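 active means compounds giving at least 50% protection of heart cells from peroxide-induced death in the single-dose screen, raw or plate-pattern-corrected value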
# A number is an active result; - = inactive; . = no result given.
SMILES,CRFR2-BP antag,SKN-1 block,CRFR2-BP ag,TAG inh,iPSC survival up,Cardio protect
COC(=O)C1=C(c2cccc(C#N)c2)C[C@@H]2CC[C@H]1N2C(=O)NCCOc1ccccc1Cl,-,-,-,-,-,-
CC(C)c1cccc(C(C)C)c1OCCn1ccnc1,-,34,-,-,-,-
CC(C)(C)n1c(O)c(C=Nc2ccc3c(c2)CCC3)c(=O)[nH]c1=O,-,27,-,-,-,-
CCC1CN2CCc3cc(OC)c(OC)cc3C2CC1CC1NCCc2c1[nH]c1ccc(O)cc21 (stereo unspecified),51,-,-,-,-,-
CCn1c(O)c(C=Nc2ccc(S(N)(=O)=O)cc2)c(=O)[nH]c1=S,-,38,-,.,-,-
O=P(Nc1ccccc1)(Oc1ccccc1)Oc1ccccc1,-,-,-,-,-,54
O=S(=O)(c1cc(Cl)cc(Cl)c1)N1Cc2cc(-c3cccc(F)c3)ccc2-n2nncc2C1,.,-,.,.,-,-
COc1ccc(-[n+]2c(-c3ccccc3)cc(-c3ccc(C)cc3)cc2-c2ccccc2)cc1,-,-,82,.,-,-
O=c1[nH]c(O)c(/C=C2/C=CC(c3cc(Cl)ccc3Cl)=N2)c(=O)[nH]1,-,-,103,-,-,-
CS(=O)(=O)c1ccc(C2=C(CNC(=O)c3ccncc3)[C@H]3CC[C@@H](C2)N3CCOc2ccccc2)cc1,-,-,-,-,-,-
CC1CCC(C(C)C)C(OC(=O)Cn2c(COc3ccccc3)[n+](C)c3ccccc32)C1 (stereo unspecified),-,-,-,104,-,-
CC1(C)CSC(=NCc2ccccc2)N1,-,-,191,-,-,-
CC(=O)O[C@@H]1/C=C/[C@](C)(O)C[C@@H](C)C/C=C/[C@H]2[C@H](O)C(C)=C(C)[C@H]3[C@H](Cc4ccccc4)NC(=O)[C@@]123,-,.,-,.,.,.
Cc1ccc2c(c1)=NC(=O)/C(=C/c1c(O)[nH]c(=O)[nH]c1=O)C=2,-,-,-,-,-,-
CCN1/C(=C/C=C/C2=[N+](CC)c3ccccc3C2(C)C)C(C)(C)c2ccccc21,-,-,139,-,-,-
CCOC(=O)N1CCC(NC(=O)CCc2nc(C3=CCN(C)CC3)no2)CC1,-,-,-,-,-,-
CC(C)OC(=O)Cc1ccccc1,-,-,-,.,-,-
Cc1ccccc1-[n+]1c(-c2ccccc2)cc(-c2ccccc2)cc1-c1ccccc1,-,-,-,-,-,-
CC(C)(C)c1ccc(O)c(N=Cc2c(O)ccc3ccccc23)c1,-,-,60,-,-,51
CCN(CC)c1ccc(N=Cc2c(O)n(CCc3ccc(OC)c(OC)c3)c(=O)[nH]c2=O)cc1,-,-,127,.,-,-
CCOC(=O)[C@]12Cc3cc(OC)ccc3[C@H]1N(CC(=O)OC)C(=O)c1cc(OC)ccc12,.,-,.,.,-,.
O=C(NC12CC3CC(CC(C3)C1)C2)OC1CN2CCC1CC2 (stereo unspecified),-,-,-,-,-,-
Oc1c(Br)cc(-c2ccccc2)cc1Br,72,-,-,-,-,-
Oc1c(Br)c(Br)c(Br)c(Br)c1Br,58,-,-,.,-,-
CC(=O)N1CC(=O)Nc2ccc(Br)cc2C1c1ccc(F)cc1 (stereo unspecified),-,-,-,.,-,-
SMILES,CRFR2-BP antag,SKN-1 block,CRFR2-BP ag,TAG inh,iPSC survival up,Cardio protect
COc1cc(N2CCOCC2)ccc1/C=C1\C(=O)NC(=O)N(Cc2ccc3c(c2)OCO3)C1=O,-,41,-,-,-,-
O=c1[nH]c(O)c(N=Nc2cc([N+](=O)[O-])ccc2O)c(=O)[nH]1,-,50,-,-,-,-
CCN(CCO)c1ccc(N=Cc2c(O)n(C)c(=S)[nH]c2=O)cc1,-,-,87,-,-,-
O=C(OCc1ccccc1)N1CCC2CC1c1cc(N3Cc4ccccc4-n4nncc4C3)ccc12 (stereo unspecified),-,-,-,-,-,-
COC(=O)C12CCc3c(ccc4cc(OC)ccc34)C1=CC(=O)C2 (stereo unspecified),60,-,-,-,-,-
O=c1[nH]c2ccccc2n1C1CCN(C(c2ccccc2OC(F)(F)F)c2nnnn2Cc2ccccc2)CC1 (stereo unspecified),.,-,.,.,-,-
CN1CCN(Cc2nc3ccccc3c(=O)[nH]2)CC1,-,-,-,.,-,55
CNP(=O)(Oc1ccccc1)OC12CC3CC(CC(C3)C1)C2 (stereo unspecified),78,-,-,-,-,-
O=P(NC(c1ccccc1)c1ccccc1)(Oc1ccccc1)Oc1ccccc1,-,-,-,.,-,-
C=C1C(C)C2C(Cc3ccccc3)NC(=O)C23C(OC(C)=O)C=CC(C)(O)CC(C)CC=CC3C1O (stereo unspecified),-,-,-,98,60,-
CCSP1(=S)N=C(N2CCOCC2)C(C#N)=C2CCCN21 (stereo unspecified),-,-,-,.,-,-
CCN(CC)C(=O)c1ccc(NC(=O)COc2ccccc2F)cc1,-,-,-,-,-,-
Fc1ccc(NC(=S)N2Cc3ccccc3-n3nncc3C2)cc1,-,-,-,-,-,-
COC(=O)C1=C(c2ccc(OCc3ccccc3)cc2)C[C@@H]2CC[C@H]1N2C(=O)NCc1ccccc1,-,-,-,-,-,-
NC1CC2CCCCC2CC1(O)c1ccccc1 (stereo unspecified),-,-,-,-,-,-
CNc1ccc2oc(C[C@H]3O[C@@]4(CC[C@H]3C)O[C@H]([C@H](C)C(=O)c3ccc[nH]3)[C@H](C)C[C@H]4C)nc2c1C(=O)O,-,-,211,-,-,-
O=c1[nH]c(=O)n(Cc2ccco2)c(O)c1C=NCc1cccs1,-,-,-,.,-,54
O=C(O)C1Cc2ccccc2N2CCCC12 (stereo unspecified),-,-,-,.,-,-
Cc1ccc(N2C(=O)CC(=O)NC2=O)c(C)c1,57,-,-,.,-,-
CCOC(=O)c1c(N)n(CCCOC(=O)c2ccco2)c2nc3ccccc3nc12,-,35,-,53,-,-
COc1ccc2c(c1OC)CN1CCc3cc4c(cc3[C@H]1C2)OCO4,-,-,-,-,-,-
c1ccc(Cn2ccnc2)cc1,-,-,-,-,-,-
COc1ccc(-c2cc(-c3ccccc3)[n+](C)c(-c3ccccc3)c2)cc1,-,-,-,-,-,-
COc1ccc(C(CC(=O)c2ccc3c(c2)OCO3)c2c(O)c3ccccc3oc2=O)cc1OC (stereo unspecified),-,-,-,-,-,-
CCN(CC)c1ccc(/C=N/c2sc3c(c2C#N)C2CCN3CC2)c(O)c1,-,-,171,-,-,-
CC1=CC(C)CC(C)OC(=O)CC(c2ccc(O)cc2)NC(=O)C(Cc2c(Br)[nH]c3ccccc23)N(C)C(=O)C(C)NC(=O)C(C)C1 (stereo unspecified),-,-,-,98,-,-
C[N+]1=C(/C=C/Nc2ccccc2)C(C)(C)c2ccccc21,-,-,-,.,-,-
CCN1CCN(c2nc3c(c(=O)[nH]2)CCCC3)CC1,-,-,-,-,-,62
Cc1nn(Cc2ccccc2)c(Cl)c1C(=O)NC1CCCc2ccccc21 (stereo unspecified),90,-,-,-,-,-
